Measurements from PubChem BioAssay (NCATS).
A number with no mark means an inactive call. Records with an inconclusive call do not appear. The source made the active and inactive calls. Unless noted, calls come from the whole dose curve; as a rule, active = well fitted curve in either direction with a large enough effect (not every such curve was filed as active); inconclusive = small, poorly fitted or top-dose-only effect, or another doubt; inactive = flat fitted curve, though single readings scatter.

Key:
[1] = biological target: Lysosomal acid glucosylceramidase (Homo sapiens) (UniProt P04062); experiment: Glucocerebrosidase-p2 (AID 348; in the data active = potency below about 10 µM; note: potency is the fitted concentration of half-maximal effect); settings: purified GBA, blue fluorogenic substrate, 40 min
Method in brief: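 Compounds titrated from 0.6 nM upwards against 0.2 nM enzyme in pH 5.9 citric acid/KH2PO4, taurocholate, tween-20; blue fluorogenic substrate 80 uM, 40 min room temperature, stopped and read Ex 365/Em 440 for AC50.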

[2] = AP1 Signaling Pathway (AID 357); settings: ME-180 AP-1-bla reporter, EGF-induced, beta-lactamase ratio, 5 h; at 7.69 µM (top of the series) unless noted;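 note: ME-180 reporter cells stimulated with EGF at its EC50 level; % is set by controls: 0 for no effect and ±100 for the full control effect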
Method in brief: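 Beta-lactamase reporter under AP-1 response element, ME-180 background. Stimulus: EC50 EGF. Compound exposure 5 h, 37 °C. Detection: CCF4, 2.5 h RT, 460/530 nm. Values: AC50 from titration.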

[3] = biological target: Cytochrome P450 1A2 (Homo sapiens) (UniProt P05177); experiment: p450-cyp1a2 (AID 410; calls by dose curve; note: potency is the fitted concentration of half-maximal effect;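 for activity change, negative = inhibition: -100% = full effect of reference inhibitor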); settings: recombinant CYP1A2, luciferin-ME demethylation, luminescence; series mostly up to 11.4 µM
Method in brief: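 Inhibition was calculated relative to 57 uM furafylline (full inhibition). The reaction used human CYP1A2 at 20nM with Luciferin-ME at its Km, 100uM, driven by an NADPH-regenerating system for 60 min at room temperature.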

[4] = Stat Signaling Pathway (AID 446); settings: ME-180 SIE beta-lactamase reporter, IL-6 stimulated, 5 h; at 7.69 µM (top of the series) unless noted;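 note: ME-180 cervical cancer cells given 40 pM IL-6 alongside compound; SIE-controlled beta-lactamase reporter measured as 460/530 nm FRET emission ratio; % is set by controls: 0 for no effect and ±100 for the full control effect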
Method in brief: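 Reporter line: ME-180 cervical carcinoma, SIE-beta-lactamase. Treatment: compound with 40 pM IL-6, 5 hrs, 37 C, in low-serum OPTI-MEM with 10 mM HEPES pH 7.3. Detection: 460/530 nm fluorescence.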

[5] = biological target: Glucocorticoid receptor (Homo sapiens) (UniProt P04150); experiment: GR-GFP Redistribution (AID 450;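 active = compounds whose dose series gives a full or clear partial fitted curve of increased nuclear translocation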; note: potency is the fitted concentration of half-maximal effect); settings: U2OS GR-GFP nuclear translocation, laser cytometry, 2 h
[6] = biological target: Glucocorticoid receptor (Homo sapiens) (UniProt P04150); experiment: GR-EFC Redistribution (AID 451; calls by dose curve; note: potency is the fitted concentration of half-maximal effect); settings: CHO-K1 GR-EFC translocation, beta-gal luminescence, 2 h
Method in brief: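 Translocation of GR-ED fusion to nuclear EA restores b-gal, read by luminescence after 1 h room-temperature detection. Engineered CHO-K1 biosensor cells, 1,000/well, exposed 2 h at 37 C to titrations up to 46 uM final.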

[7] = biological target: 3',5'-cyclic-AMP phosphodiesterase 4B (Homo sapiens) (UniProt Q07343); experiment: qHTS Assay for Inhibitors of PDE-IV (AID 607; active = well fitted activation curve with a large enough effect in the main read-out, with a control signal flat, not every such curve was filed as active; note: % of control where 0% means no effect); settings: HEK293 ACTOne CNG channel cells, membrane potential fluorescence; series mostly up to 22.9 µM
Method in brief: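 Cell-based read-out of cAMP via a modified cyclic nucleotide-gated channel and membrane potential dye (535/590 nm) in HEK293 cells expressing PDE4 endogenously. Compounds tested up to 22.9 uM final; 100 uM RO 20-1724 reference.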

[8] = biological target: Mitogen-activated protein kinase 10 (Mus musculus) (UniProt Q61831); experiment: JNK3 AlphaScreen Assay (AID 530); settings: JNK3 lysate, c-Jun phosphorylation; series mostly up to 11.4 µM;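 note: kinase came from lysate of stimulated human HepG2 cells; signal reports phosphorylation of biotinylated GST-cJun 1-79 at Ser73 with 10 µM ATP; % is set by controls: 0 for no effect and ±100 for the full control effect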
Method in brief: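 Room-temperature AlphaScreen kinase assay; pre-activated HepG2 lysate as JNK3 source, biotin-GST-cJun(1-79) substrate, 10 uM ATP, compound 15 min preincubation.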

[9] = qHTS Assay for Identification of Small Molecule Agonists for Hypoxia Response Element Signaling Pathway (AID 914; active = well fitted activation curve with a large enough effect in the signal ratio, with a control signal flat, not every such curve was filed as active; the % refers to the signal ratio; note: % of control where 0% means no effect); settings: ME-180 (cervical carcinoma) HRE-bla reporter, beta-lactamase ratio, CoCl2, 17 h; activation: stronger effect = higher value
Method in brief: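 qHTS titration; ME-180 HRE-bla cells; EC50 CoCl2 co-treatment, 17 h at 37 degrees Celsius; CCF4 dye, ex 405nm, em 460nm and 530nm; %Activity from ratio; AC50.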

[10] = biological target: Cytochrome P450 2D6 (Homo sapiens) (UniProt P10635); experiment: qHTS Assay for Inhibitors and Substrates of Cytochrome P450 2D6 (AID 891; active = well fitted curve in the direction sought with a large enough effect; an effect the other way counts as inactive or inconclusive; note: nearly all actives have a fitted effect of over 60% in size; note: potency is the fitted concentration of half-maximal effect); settings: recombinant CYP2D6, luciferin-ME EGE luminescence; series mostly up to 11.4 µM
Method in brief: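 Human CYP2D6 (5 nM) with 30 uM Luciferin-ME EGE (at Km) in 100 mM KPO4, compound preincubated 10 min, then NADPH regeneration system for 60 min at room temperature. Luciferin read by luminescence; normalized to 1.43 uM quinidine.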

[11] = biological target: Cytochrome P450 2C19 (Homo sapiens) (UniProt P33261); experiment: qHTS Assay for Inhibitors and Substrates of Cytochrome P450 2C19 (AID 899; active = well fitted curve in the direction sought with a large enough effect; an effect the other way counts as inactive or inconclusive; note: nearly all actives have a fitted effect of over 60% in size; note: potency is the fitted concentration of half-maximal effect); settings: recombinant CYP2C19, luciferin-H EGE luminescence; series mostly up to 11.4 µM
Method in brief: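 Reactions contain 5nM enzyme, 10uM Luciferin-H EGE (KM) and 50mM KPO4; compound preincubates 10 min at 37C, NADPH regeneration starts turnover for 60 min. Luminescence after detection reagent gives activity.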

[12] = biological target: Cytochrome P450 2C9 (Homo sapiens) (UniProt P11712); experiment: qHTS Assay for Inhibitors and Substrates of Cytochrome P450 2C9 (AID 883; active = well fitted curve in the direction sought with a large enough effect; an effect the other way counts as inactive or inconclusive; note: nearly all actives have a fitted effect of over 60% in size; note: potency is the fitted concentration of half-maximal effect; for activity change, negative = inhibition: % is set by controls: 0 for no effect and ±100 for the full control effect); settings: recombinant CYP2C9, luciferin-H luminescence, 60 min; series mostly up to 11.4 µM
Method in brief: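 Turnover of Luciferin-H (100uM, KM) by 10nM human CYP2C9 was measured over 60 min at 37C with NADPH regeneration; inhibitors and some substrates reduce luminescence. Data normalized to sulphaphenazole 57uM.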

[13] = biological target: Cytochrome P450 3A4 (Homo sapiens) (UniProt P08684); experiment: qHTS Assay for Inhibitors and Substrates of Cytochrome P450 3A4 (AID 884; active = well fitted curve in the direction sought with a large enough effect; an effect the other way counts as inactive or inconclusive; note: potency is the fitted concentration of half-maximal effect; nearly all actives have a fitted effect of over 50% in size); settings: recombinant CYP3A4, Luciferin-PPXE luminescence; series mostly up to 57.1 µM
Method in brief: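 20 nM human CYP3A4 with 25 uM Luciferin-PPXE (at KM) in 200 mM KPO4, preincubated 10 min with compound; NADPH regeneration started a 60 min RT reaction. Luciferin detected by luminescence, normalized to 57 uM ketoconazole as full inhibition.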

[14] = biological target: Cytochrome P450 3A4 (Homo sapiens) (UniProt P08684); experiment: qHTS Assay for Activators of Cytochrome P450 3A4 (AID 885; active = well fitted curve in the direction sought with a large enough effect; an effect the other way counts as inactive or inconclusive; note: nearly all actives have a fitted effect of over 65% in size); settings: recombinant CYP3A4, Luciferin-PPXE luminescence, 60 min; series mostly up to 11.4 µM
Method in brief: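 Signal was normalized against complete inhibition by 57 uM ketoconazole. The reaction used 20nM CYP3A4 with 25uM Luciferin-PPXE, 10-min compound preincubation and a 60-min NADPH-supported step at RT.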

Lysosomal acid glucosylceramidase (Homo sapiens), sequence (P04062 whole entry, looked up): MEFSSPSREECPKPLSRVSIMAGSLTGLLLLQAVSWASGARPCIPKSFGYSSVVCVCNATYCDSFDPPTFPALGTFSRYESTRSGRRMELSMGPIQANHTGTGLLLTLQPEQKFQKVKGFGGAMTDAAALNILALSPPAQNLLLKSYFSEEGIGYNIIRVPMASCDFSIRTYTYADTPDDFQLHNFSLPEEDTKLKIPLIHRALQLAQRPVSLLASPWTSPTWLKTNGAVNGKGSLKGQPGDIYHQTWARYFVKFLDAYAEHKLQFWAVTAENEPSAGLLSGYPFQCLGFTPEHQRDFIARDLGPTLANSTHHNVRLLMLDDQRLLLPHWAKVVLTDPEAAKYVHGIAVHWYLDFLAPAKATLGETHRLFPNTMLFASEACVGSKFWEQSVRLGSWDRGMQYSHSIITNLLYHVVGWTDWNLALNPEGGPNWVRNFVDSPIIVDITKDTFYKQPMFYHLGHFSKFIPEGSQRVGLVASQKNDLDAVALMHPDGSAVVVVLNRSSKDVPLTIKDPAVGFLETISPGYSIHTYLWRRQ
Cytochrome P450 2C19 (Homo sapiens), sequence (P33261 whole entry, looked up): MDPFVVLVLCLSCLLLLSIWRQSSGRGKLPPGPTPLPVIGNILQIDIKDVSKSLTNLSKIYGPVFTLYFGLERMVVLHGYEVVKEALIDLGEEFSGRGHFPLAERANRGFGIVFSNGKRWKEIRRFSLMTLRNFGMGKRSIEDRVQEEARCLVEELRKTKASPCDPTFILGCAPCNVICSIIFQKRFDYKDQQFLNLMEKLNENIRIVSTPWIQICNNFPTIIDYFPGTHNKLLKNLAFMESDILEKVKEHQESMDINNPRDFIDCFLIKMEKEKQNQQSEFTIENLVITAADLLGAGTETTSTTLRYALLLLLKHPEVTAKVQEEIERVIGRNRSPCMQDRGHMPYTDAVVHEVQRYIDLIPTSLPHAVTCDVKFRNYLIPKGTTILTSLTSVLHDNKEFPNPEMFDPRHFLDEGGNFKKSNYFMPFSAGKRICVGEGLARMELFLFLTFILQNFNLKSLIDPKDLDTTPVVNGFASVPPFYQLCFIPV
Cytochrome P450 1A2 (Homo sapiens), sequence (P05177 whole entry, looked up): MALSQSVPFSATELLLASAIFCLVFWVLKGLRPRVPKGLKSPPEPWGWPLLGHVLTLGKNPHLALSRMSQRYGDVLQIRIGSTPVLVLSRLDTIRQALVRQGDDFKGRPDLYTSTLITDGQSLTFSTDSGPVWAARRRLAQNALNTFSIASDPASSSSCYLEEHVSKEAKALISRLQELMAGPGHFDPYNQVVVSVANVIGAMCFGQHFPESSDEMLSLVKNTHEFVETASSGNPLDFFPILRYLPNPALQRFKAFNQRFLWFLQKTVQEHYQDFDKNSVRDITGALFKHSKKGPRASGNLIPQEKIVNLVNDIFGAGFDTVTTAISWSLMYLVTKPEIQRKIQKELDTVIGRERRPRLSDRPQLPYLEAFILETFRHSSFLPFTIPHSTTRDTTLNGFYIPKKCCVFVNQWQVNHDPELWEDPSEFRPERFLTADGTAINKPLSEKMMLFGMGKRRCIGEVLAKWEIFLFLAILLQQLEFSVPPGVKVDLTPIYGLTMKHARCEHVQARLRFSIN
Glucocorticoid receptor (Homo sapiens), sequence (P04150 whole entry, looked up, the tested form may be a part): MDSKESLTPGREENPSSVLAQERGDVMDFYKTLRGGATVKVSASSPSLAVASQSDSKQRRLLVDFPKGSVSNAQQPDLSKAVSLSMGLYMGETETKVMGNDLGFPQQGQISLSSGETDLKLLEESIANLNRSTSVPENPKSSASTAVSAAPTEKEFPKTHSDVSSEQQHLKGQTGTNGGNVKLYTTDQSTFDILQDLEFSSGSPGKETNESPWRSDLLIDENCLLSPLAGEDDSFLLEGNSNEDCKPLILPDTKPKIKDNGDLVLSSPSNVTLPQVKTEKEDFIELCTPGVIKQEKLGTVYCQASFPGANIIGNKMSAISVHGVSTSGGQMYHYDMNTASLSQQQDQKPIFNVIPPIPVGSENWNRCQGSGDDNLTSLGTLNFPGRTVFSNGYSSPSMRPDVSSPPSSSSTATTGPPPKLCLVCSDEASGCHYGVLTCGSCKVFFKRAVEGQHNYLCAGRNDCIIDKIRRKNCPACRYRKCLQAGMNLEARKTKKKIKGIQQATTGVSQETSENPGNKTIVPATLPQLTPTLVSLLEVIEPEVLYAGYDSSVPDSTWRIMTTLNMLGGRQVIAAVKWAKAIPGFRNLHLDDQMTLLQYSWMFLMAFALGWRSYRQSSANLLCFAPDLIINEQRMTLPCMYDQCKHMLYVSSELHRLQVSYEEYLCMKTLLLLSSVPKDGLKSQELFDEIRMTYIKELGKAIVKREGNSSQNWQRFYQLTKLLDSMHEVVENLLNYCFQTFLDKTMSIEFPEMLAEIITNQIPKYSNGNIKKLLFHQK
Cytochrome P450 2D6 (Homo sapiens), sequence (P10635 whole entry, looked up): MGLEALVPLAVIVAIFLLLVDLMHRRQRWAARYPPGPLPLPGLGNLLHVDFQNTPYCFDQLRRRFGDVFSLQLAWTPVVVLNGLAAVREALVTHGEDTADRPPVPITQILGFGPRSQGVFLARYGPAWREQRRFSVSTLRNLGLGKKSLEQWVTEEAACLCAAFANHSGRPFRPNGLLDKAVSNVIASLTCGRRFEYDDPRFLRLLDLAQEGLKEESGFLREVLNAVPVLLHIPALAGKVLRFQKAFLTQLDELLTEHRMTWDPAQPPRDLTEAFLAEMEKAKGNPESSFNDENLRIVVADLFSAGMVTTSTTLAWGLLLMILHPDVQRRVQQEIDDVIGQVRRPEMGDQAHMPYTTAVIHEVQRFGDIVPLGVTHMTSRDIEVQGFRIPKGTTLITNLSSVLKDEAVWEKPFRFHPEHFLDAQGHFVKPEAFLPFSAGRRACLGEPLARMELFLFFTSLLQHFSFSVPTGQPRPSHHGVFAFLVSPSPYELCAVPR
3',5'-cyclic-AMP phosphodiesterase 4B (Homo sapiens), sequence (Q07343 whole entry, looked up): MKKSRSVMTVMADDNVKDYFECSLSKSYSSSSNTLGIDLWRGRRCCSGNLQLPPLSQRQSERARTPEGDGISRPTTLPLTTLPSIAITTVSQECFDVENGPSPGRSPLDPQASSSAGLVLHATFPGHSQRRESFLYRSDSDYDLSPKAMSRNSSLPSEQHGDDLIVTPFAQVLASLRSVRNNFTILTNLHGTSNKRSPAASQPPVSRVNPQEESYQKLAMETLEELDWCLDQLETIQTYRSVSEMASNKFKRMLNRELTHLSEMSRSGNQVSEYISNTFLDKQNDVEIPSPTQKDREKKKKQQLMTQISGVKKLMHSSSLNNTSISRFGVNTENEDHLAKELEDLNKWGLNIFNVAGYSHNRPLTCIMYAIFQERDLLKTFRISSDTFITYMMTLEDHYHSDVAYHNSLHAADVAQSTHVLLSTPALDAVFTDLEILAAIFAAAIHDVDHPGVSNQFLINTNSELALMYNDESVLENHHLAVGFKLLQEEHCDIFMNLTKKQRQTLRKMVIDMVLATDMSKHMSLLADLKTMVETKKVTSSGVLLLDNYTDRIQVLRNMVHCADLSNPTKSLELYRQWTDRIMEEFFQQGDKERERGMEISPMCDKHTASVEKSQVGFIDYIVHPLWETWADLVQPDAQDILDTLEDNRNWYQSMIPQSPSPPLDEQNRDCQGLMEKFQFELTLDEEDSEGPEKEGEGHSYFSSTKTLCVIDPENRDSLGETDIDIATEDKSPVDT
Cytochrome P450 2C9 (Homo sapiens), sequence (P11712 whole entry, looked up): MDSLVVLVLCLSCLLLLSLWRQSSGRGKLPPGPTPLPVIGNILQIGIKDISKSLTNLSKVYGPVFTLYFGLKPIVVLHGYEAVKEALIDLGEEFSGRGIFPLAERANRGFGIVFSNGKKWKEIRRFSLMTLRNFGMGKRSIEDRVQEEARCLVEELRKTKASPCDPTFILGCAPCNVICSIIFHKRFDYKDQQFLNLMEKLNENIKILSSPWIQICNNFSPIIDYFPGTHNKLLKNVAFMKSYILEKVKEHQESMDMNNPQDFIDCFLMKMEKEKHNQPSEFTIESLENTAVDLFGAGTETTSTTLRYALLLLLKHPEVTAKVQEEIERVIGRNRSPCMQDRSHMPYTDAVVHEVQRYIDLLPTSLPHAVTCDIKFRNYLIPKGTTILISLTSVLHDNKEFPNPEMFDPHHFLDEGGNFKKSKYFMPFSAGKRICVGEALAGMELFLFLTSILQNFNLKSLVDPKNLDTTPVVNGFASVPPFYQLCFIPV
Cytochrome P450 3A4 (Homo sapiens), sequence (P08684 whole entry, looked up): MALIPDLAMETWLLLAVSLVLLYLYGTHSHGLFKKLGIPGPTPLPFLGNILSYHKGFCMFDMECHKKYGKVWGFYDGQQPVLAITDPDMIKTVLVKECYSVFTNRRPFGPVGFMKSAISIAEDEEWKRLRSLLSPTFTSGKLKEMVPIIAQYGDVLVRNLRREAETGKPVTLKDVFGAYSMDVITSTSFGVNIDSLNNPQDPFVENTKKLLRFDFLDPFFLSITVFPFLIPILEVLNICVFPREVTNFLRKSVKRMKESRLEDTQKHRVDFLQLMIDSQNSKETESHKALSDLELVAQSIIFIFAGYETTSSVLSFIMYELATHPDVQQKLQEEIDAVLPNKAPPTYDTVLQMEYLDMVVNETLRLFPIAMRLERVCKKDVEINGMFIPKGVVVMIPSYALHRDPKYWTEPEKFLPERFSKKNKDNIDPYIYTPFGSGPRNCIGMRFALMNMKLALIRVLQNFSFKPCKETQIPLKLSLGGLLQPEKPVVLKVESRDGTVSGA

Structure (SMILES)	Potency [1]	activity change, negative = inhibition [2]	Potency [3]	activity, negative = inhibition [4]	Potency [5]	Potency [6]	Potency [7]	Potency [8]	activation [9]	Potency [10]	Potency [11]	activity change, negative = inhibition [3]	Potency [12]	Potency [13]	Potency [14]
O=C(O)C[C@H](NC(=O)CP(=O)(O)O)C(=O)O.[NH-][C@@H]1CCCC[C@@H]1[NH-].[Pt]	> 11.4 µM	-4.37%	inactive	-12%	> 46 µM	> 9.22 µM	inactive	–	–	–	–	–	–	–	–
C[C@@]12CC[C@H]3[C@H](CC=C4C[C@@H](O)CC[C@@]43C)[C@@H]1CC[C@@H]2N(CCO)CCO	> 11.4 µM	-4.05%	inactive	18.7%	> 46 µM	> 9.22 µM	inactive	inactive	9.1%	–	–	–	–	–	–
c1ccc2c(c1)-c1ccccc1C2N1CC2CCC(CC2)C1	> 11.4 µM	22.5%	0.501 µM (active)	17.6%	> 46 µM	> 9.22 µM	inactive	–	–	–	–	–	–	–	–
Cc1cc2ccccc2c[n+]1CC(O)C[n+]1cc2ccccc2cc1C	> 11.4 µM	-5.85%	inactive	4.97%	> 46 µM	> 9.22 µM	inactive	inactive	–	0.0251 µM (active)	–	–	–	–	–
O=C(O)c1ccccc1N[C@H](c1ccccc1)c1ccc2cccnc2c1O	> 11.4 µM	0.796%	1.58 µM (active)	-21.5%	> 46 µM	> 9.22 µM	inactive	inactive	–	–	3.98 µM (active)	–	–	–	–
Nc1cccc2nsnc12	> 11.4 µM	20.1%	–	2.62%	> 46 µM	> 9.22 µM	inactive	–	–	inactive	inactive	-15.3% [at 2.29 µM]	inactive	–	–
Clc1ccc2c(NCCNC3CCCCC3)ccnc2c1	> 11.4 µM	5.59%	–	3.49%	> 46 µM	> 9.22 µM	inactive	inactive	–	3.16 µM (active)	–	-10.2% [at 2.29 µM]	–	–	–
C[C@H](CN(C)C)C(O)(c1ccccc1)c1ccccc1	> 11.4 µM	-8.88%	inactive	8.39%	> 46 µM	> 9.22 µM	inactive	inactive	–	–	inactive	–	–	–	–
Cc1ccc2ccccc2c1CSc1nc(N)nc2c1ncn2CC(C)C	> 11.4 µM	-11.7%	–	-19.8%	> 46 µM	> 9.22 µM	inactive	inactive	–	3.98 µM (active)	3.98 µM (active)	-20.8% [at 2.29 µM]	–	–	–
C[C@H](NC(=O)c1ccc(Cl)c(Cl)c1)c1ccc(-c2ccccc2)cc1	> 11.4 µM	-14.7%	0.631 µM (active)	-12.5%	> 46 µM	> 9.22 µM	inactive	inactive	–	–	1.26 µM (active)	–	–	–	–
O[C@H](CNc1ccccn1)c1ccccc1	> 11.4 µM	1.58%	inactive	4.88%	> 46 µM	> 9.22 µM	inactive	inactive	–	1.58 µM (active)	–	–	–	–	–
CC(C)(C)NCC[C@@H](O)c1cc(C(F)(F)F)nc2c(C(F)(F)F)cccc12	> 11.4 µM	9.95%	–	-4.67%	> 46 µM	> 9.22 µM	inactive	inactive	–	0.316 µM (active)	–	-9.9% [at 2.29 µM]	–	–	–
c1ccc(SCCc2ccncc2)cc1	> 11.4 µM	9.37%	0.2 µM (active)	-2.72%	> 46 µM	> 9.22 µM	inactive	–	–	1.26 µM (active)	0.794 µM (active)	–	1.26 µM (active)	2.51 µM (active)	inactive
CCCC1c2c(ccc3ccccc23)Oc2ccc3ccccc3c21	> 11.4 µM	11%	0.631 µM (active)	10.6%	> 46 µM	> 9.22 µM	inactive	inactive	–	–	0.631 µM (active)	–	–	–	–
Clc1ccccc1NN(Cc1ccccn1)c1ccccc1Cl	> 11.4 µM	-10%	–	-11%	> 46 µM	> 9.22 µM	inactive	inactive	–	–	3.98 µM (active)	-22.4% [at 2.29 µM]	–	–	–
